# Source: PubChem BioAssay (National Center for Advancing Translational Sciences (NCATS))
# GLS inhibitor: blocks human kidney-isoform glutaminase activity | AID 624170 | GLS enzymatic activity, qHTS titration | Potency, µM (top dose mostly 45.5 µM), without a hit: top-dose activity change, negative = inhibition, actives largely listed as inhibitors | actives 0.21% (n = 410,000) | O94925; note: % is set by controls: 0 for no effect and ±100 for the full control effect
#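 Read-out is an Amplex red fluorescence increase coupled through glutamate oxidase and HRP, measured before and after 30 min room-temperature incubation. hKGA is in 45 mM KH2PO4 (pH 8.2) with 0.02% Tween-20; glutamine added as 1mM solution.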
# Tb PFK inh-1: blocks T. brucei phosphofructokinase; Potency, µM (series often up to 57.5 µM), for inactives: top-dose activity, negative = inhibition, most hits filed as inhibitors; actives 0.17% (n = 330,000); AID 485367; T. brucei PFK, ADP-Glo luminescence;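 note: 0% = uninhibited 1x PFK enzyme wells and -100% = no-enzyme wells; nearly all actives have a fitted effect of over 60% in size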
# Target sequence (O15648 whole entry, looked up): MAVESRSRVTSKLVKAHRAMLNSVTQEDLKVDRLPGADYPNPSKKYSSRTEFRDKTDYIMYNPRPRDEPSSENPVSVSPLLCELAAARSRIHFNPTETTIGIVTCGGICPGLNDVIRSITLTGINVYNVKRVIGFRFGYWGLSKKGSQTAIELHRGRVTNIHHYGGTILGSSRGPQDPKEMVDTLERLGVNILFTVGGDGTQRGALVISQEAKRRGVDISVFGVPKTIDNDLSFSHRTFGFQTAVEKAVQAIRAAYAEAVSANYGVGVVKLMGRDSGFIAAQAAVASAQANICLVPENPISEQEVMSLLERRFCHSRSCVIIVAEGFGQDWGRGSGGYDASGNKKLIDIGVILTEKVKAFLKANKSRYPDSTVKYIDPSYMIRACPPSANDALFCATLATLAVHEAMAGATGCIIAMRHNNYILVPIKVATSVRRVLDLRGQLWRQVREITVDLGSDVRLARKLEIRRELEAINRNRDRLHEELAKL
#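 Activity is normalized to no-enzyme wells (full inhibition) and 1.25 nM enzyme wells (no inhibition). Reaction: 0.5 mM F6P, 0.1 mM ATP, 45 min RT, ADP-Glo luminescence; concentration-response curves fitted and classed by quality.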
# Pin1 inhibitor: blocks the human prolyl isomerase Pin1; Q13526; Pin1 FP peptide displacement, HiFluor488, 10 min; Potency, µM (titrated, usually from 115 µM), without a hit: top-dose activity, negative = inhibition, usual class: inhibitors; actives 0.009% (n = 390,000); AID 504891; active = well fitted inhibition curve with a large enough effect in the polarisation, with a control signal flat, not every such curve was filed as active; inconclusive = small, poorly fitted or top-dose-only effect, or effect the other way, or a change in a side signal; inactive = no such curve, though single readings can be large or run the other way; the % refers to the polarisation; note: % is set by controls: 0 for no effect and ±100 for the full control effect
# Target sequence (Q13526 whole entry, looked up): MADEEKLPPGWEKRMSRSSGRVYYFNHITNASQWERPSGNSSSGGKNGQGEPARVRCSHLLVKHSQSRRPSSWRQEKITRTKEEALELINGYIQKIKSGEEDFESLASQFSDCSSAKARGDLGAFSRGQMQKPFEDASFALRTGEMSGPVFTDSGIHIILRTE
# VDR inh: inhibitors of human vitamin D receptor. VDR-SRC2-3 peptide fluorescence polarization, 2 h. Potency, µM, for inactives: max response, negative = inhibition, actives largely listed as inhibitors. actives 0.93% (n = 400,000). AID 504847; note: % is set by controls: 0 for no effect and ±100 for the full control effect
#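 Fluorescence polarization assay of small-molecule disruption of VDR binding to coregulator peptide SRC2-3. Compounds and controls pin-transferred, then read after 2 h incubation at ambient room temperature.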
# Tb PGK inh: blocks T. brucei phosphoglycerate kinase; P07378; PGK/GAPDH coupled, Kinase-Glo luminescence, 60 min; Potency, µM (series often up to 57.5 µM), without a hit: at the top dose activity change, negative = inhibition, usual class: inhibitors; actives 0.043% (n = 380,000); AID 602233; note: % is set by controls: 0 for no effect and ±100 for the full control effect; nearly all actives have a fitted effect of over 60% in size
#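 Recombinant glycosomal PGK reaction used 1,3-bisphosphoglycerate generated in-well by GAPDH (100nM final) in 100mM TEA pH 7.6, 5mM MgCl2, 0.01% Tween-20. After 60 minutes at room temperature, ATP was read by Kinase-Glo Plus luminescence end-point.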
# TbPFK ATP: orthogonal confirmation of T. brucei phosphofructokinase inhibitors | Tb PFK enzyme, ATP depletion, Kinase-Glo Plus luminescence | actives 47% (n = 1,100) | Potency, µM (doses to about 57.5 µM), inactives show top-dose inhibition | shares compounds with Tb PFK inh-1 | AID 504636; calls by dose curve; note: nearly all actives have a fitted effect of over 60% in size
# Tb PFK inh-2: T. brucei PFK enzyme inhibition, hit validation; AID 504637; Potency, µM (doses to about 57.5 µM), without a hit: top-dose activity change, negative = inhibition, usual class: inhibitors; shares compounds with Tb PFK inh-1; purified T. brucei PFK, ADP-Glo luminescence, 45 min; actives 41% (n = 1,100);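 note: plate controls were full PFK enzyme control for no effect and no enzyme control for full effect; nearly all actives have a fitted effect of over 60% in size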
# * = called active by the depositor; i = inactive; ? = inconclusive; . = no result given; [ ] = dose if it differs, or a comment. This is a sample that favours compounds with a hit; in the whole collection about 1.1% have one here. Unless noted, calls come from the whole dose curve; as a rule, active = well fitted curve in the direction sought with a large enough effect; inconclusive = small, poorly fitted or top-dose-only effect, or another doubt; inactive = no such curve, though single readings can be large; an effect the other way counts as inactive or inconclusive. Potency is the fitted concentration of half-maximal effect.
SMILES,GLS inhibitor,Tb PFK inh-1,Pin1 inhibitor,VDR inh,Tb PGK inh,TbPFK ATP,Tb PFK inh-2
CC(=O)Oc1ccc2c3c1OC1[C@@H](OC(C)=O)C=C[C@H]4[C@H](C2)N(C)CC[C@]314 (stereo not given in full),-1%,.,.,2%,.,.,.
O=C1c2ccccc2C(=O)N1/N=C/c1ccc(O)c(O)c1O,?,19µM*,.,79µM*,-15%,11µM*,27µM*
O=S(=O)(Nc1ccc(Cl)cc1)c1ccc(N2CCOCC2)c(NC(=S)NCCN2CCOCC2)c1,-17%,?,-6%,?,-1%,7.6µM*,13µM*
Brc1ccc(CN2C3=NCCCN3c3ccccc32)cc1,0%,?,-5%,-14%,-10%,27µM*,?
Clc1ccc(Cn2ncc3c(N4CCCC4)ncnc32)cc1,-7%,?,-5%,10%,-6%,?,?
CC(C)c1c(Cl)c(O)c(-c2ccccc2)c(=O)n1-c1ccc(F)cc1,1%,?,-1%,-14%,-4%,?,?
Cc1ccc(C(=O)NC(=S)Nc2ccc(-c3ccc(CO)o3)cc2)cc1,2%,?,3%,3%,i,5%,0%
CC(=O)Nc1ccccc1C(=O)OCC(=O)c1ccccc1Cl,4%,5%,-3%,4%,0%,.,.
CCOc1ccccc1NC(=O)COc1coc(CN2CCc3ccccc32)cc1=O,22%,?,-3%,2%,-3%,13%,-21%
CCC(C)(S(=O)(=O)CC)S(=O)(=O)CC,-1%,.,.,14%,.,.,.
Fc1ccc(NC(=S)Nc2ccc(F)c(Cl)c2)cc1Cl,-5%,?,-4%,-17%,-7%,?,-30%
O=C(NCc1cccc(Cl)c1)c1ccc(N2CC3CC(C2)c2cccc(=O)n2C3)c(NC(=O)c2cccnc2)c1 (stereo not given),-3%,?,-3%,-2%,-10%,?,?
Cc1cc(NS(=O)(=O)c2ccc(NC(=O)/C=C/c3ccc(C)o3)cc2)nc(C)n1,10µM*,?,0%,?,-1%,-12%,?
Nc1ncnc2c1ncn2[C@@H]1O[C@H](COP(=O)(O)OP(=O)(O)OP(=O)(O)O)[C@@H](O)[C@H]1O,18%,?,?,-6%,-11%,-29%,?
Cc1ccc(/C=C2/NC(=O)N(c3ccccc3)C2=O)o1,5%,?,?,?,-3%,?,?
COc1ccc(-c2nc(SCC(=O)NC(C)CCc3ccccc3)n[nH]2)cc1 (stereo not given),1%,.,?,-1%,i,.,.
O=[N+]([O-])c1ccc(CNc2ccc(F)cc2)s1,3%,17µM*,4%,-24%,-3%,7.6µM*,9.5µM*
CS(=O)(=O)N1CCC2(CCCN(Cc3ccncc3)C2)CC1,.,.,.,-20%,.,.,.
O=c1/c(=C\c2cc([N+](=O)[O-])cc([N+](=O)[O-])c2O)sc2nc3ccccc3n12,?,?,?,40µM*,?,?,-7%
Cc1nc(Cc2nnc(SCC(=O)N3CCN(c4ccc(O)cc4)CC3)o2)cs1,-1%,?,?,-1%,-3%,?,?
N#Cc1cc2c(nc1SCC(=O)Nc1ccc(C(F)(F)F)cc1)C1CCN2CC1,-1%,.,0%,-7%,-2%,.,.
COc1ccc(C(=O)CSc2nnc(CNc3ccc(F)cc3)o2)cc1,1%,17µM*,0%,-2%,7%,12µM*,24µM*
COc1ccccc1/C=C/C(=O)NCC(=O)N/N=C/c1ccccc1[N+](=O)[O-],0%,?,7%,-11%,-7%,-32%,?
O=C(Nc1ccccc1C(F)(F)F)c1cccn(Cc2ccccc2)c1=O,-3%,.,2%,7%,8%,.,.
O=[N+]([O-])c1ccc(CNc2ccc(Cl)cc2)s1,6%,27µM*,-9%,-8%,-5%,12µM*,27µM*
SMILES,GLS inhibitor,Tb PFK inh-1,Pin1 inhibitor,VDR inh,Tb PGK inh,TbPFK ATP,Tb PFK inh-2
CCOC(=O)[C@]12Cc3cc(C)ccc3[C@H]1N(C1CCCCC1)C(=O)c1cc(OC)ccc12,87%,.,.,.,.,.,.
Cc1ccc(/C=C2/NC(=O)N(Cc3ccccc3F)C2=O)o1,-3%,?,7%,79µM*,i,?,-27%
Nc1cc(=O)[nH]c(SCC(=O)Nc2ccc(F)c(Cl)c2)n1,0%,?,3%,-3%,1%,?,30µM*
CC(C(=O)c1ccccc1)N1C(=O)c2ccccc2C1=O (stereo not given),4%,0%,-2%,-5%,-5%,.,.
Cc1ccc(S(=O)(=O)N2CCN(C(=O)COC(=O)Cc3ccccc3)CC2)c(C)c1,-4%,-2%,-9%,-7%,-10%,.,.
COC(=O)C1=C(c2ccc(OC(F)(F)F)cc2)C[C@@H]2CC[C@H]1N2C(=O)NCCOc1ccc(OC)cc1,-1%,-1%,-1%,3%,-3%,.,.
CCOC(=O)N1CC(C)N(/[N+]([O-])=N/Oc2ccc([N+](=O)[O-])cc2[N+](=O)[O-])CC1C (stereo not given),.,.,-10%,?,.,.,.
COc1ccccc1N1CCN(Cc2ccc(Br)cc2)CC1,13%,-3%,-2%,-2%,i,.,.
CC12CCC(=O)C=C1CC(N1CC1)C1C2CCC2(C)C(O)CCC12 (stereo not given),-8%,.,-5%,-12%,-3%,.,.
O=C1C=C(NCc2ccc(Cl)c(Cl)c2)CC1,7%,4.8µM*,-1%,7%,-1%,4.8µM*,6µM*
CCCCc1ccc(NC(=O)c2cccn(Cc3ccc(Cl)cc3)c2=O)cc1,-7%,.,7%,-9%,1%,.,.
Cc1ccc(S(=O)(=O)N2[C@@H](c3ccccc3F)C(C(=O)O)=CC[C@H]2c2ccc(Cl)c(Cl)c2)cc1,18%,27µM*,?,-3%,-4%,7%,1%
CC(C)(N)Cc1ccc(Cl)cc1,-5%,.,.,2%,.,.,.
O=S(=O)(O)c1cc(OS(=O)(=O)c2ccccc2)cc2ccccc12,0%,24µM*,0%,1%,-1%,?,?
Fc1ccc(NCc2cccnc2)cc1F,-2%,24µM*,?,-3%,-1%,13µM*,27µM*
ClC1=C(Cl)C2(Cl)C3C4CC(C5OC45)C3C1(Cl)C2(Cl)Cl (stereo not given),1%,.,.,?,.,.,.
